Source: PubChem BioAssay (NCI)
This is part of a sample that, as a whole, favours compounds with a hit. Of some 79,000 tested, about 15% had one in any assay. Values without a mark were called inactive. Calls of active or inactive are those of the source. Rule as the data show it: active = growth inhibition above about 70%; inactive = the rest.

Columns and labels:
[1] = NCI Yeast Anticancer Drug Screen. Data for the rad52 strain (AID 147);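 also: 0% = growth of vehicle-treated control cultures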; conditions: S. cerevisiae rad52 mutant growth inhibition, stronger effect = higher value
Summary of the method: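 Vehicle-treated cultures served as the reference for growth inhibition of compound-exposed yeast bearing a DNA repair mutation.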

[2] = NCI Yeast Anticancer Drug Screen. Data for the wt1 strain (AID 149);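 also: 0% = growth of vehicle-treated wt1 cultures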; conditions: S. cerevisiae wt1 strain (SPY 50644) growth inhibition, stronger effect = higher value
Summary of the method: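 Readout: yeast growth inhibition, normalised to vehicle controls, in the wt1 strain exposed to test compounds.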

[3] = NCI Yeast Anticancer Drug Screen. Data for the rad50EPP+ strain (AID 151);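 also: 0% = growth of vehicle-treated control cultures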; conditions: S. cerevisiae rad50 mutant strain, stronger effect = higher value
Summary of the method: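 In this screen, rad50EPP+ yeast were exposed to compounds. Growth inhibition was scored against vehicle-treated controls.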

[4] = NCI Yeast Anticancer Drug Screen. Data for the rad50 strain (AID 155);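 also: 0% = growth of vehicle-only cultures of the same strain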; conditions: S. cerevisiae rad50 strain growth inhibition, stronger effect = higher value
Summary of the method: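 Compounds were tested on a yeast strain with an engineered DNA damage repair alteration; the reported value is growth inhibition normalised to vehicle treatment.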

[5] = NCI Yeast Anticancer Drug Screen. Data for the mec2-1 strain (AID 157); conditions: S. cerevisiae mec2-1 strain, stronger effect = higher value
Summary of the method: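 Vehicle-treated cultures served as reference for growth inhibition of compound-exposed mec2-1 yeast.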

[6] = NCI Yeast Anticancer Drug Screen. Data for the rad14 strain (AID 159);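 also: 0% = growth of vehicle-treated control cultures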; conditions: S. cerevisiae rad14 strain growth inhibition, stronger effect = higher value
Summary of the method: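 Compound-treated yeast with a defined DNA-repair lesion; growth inhibition normalised to vehicle-treated cultures.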

[7] = NCI Yeast Anticancer Drug Screen. Data for the CLN2oe strain (AID 163);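 also: 0% = growth of vehicle-only control cultures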; conditions: S. cerevisiae CLN2oe strain, stronger effect = higher value
Summary of the method: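 Inhibition relative to vehicle-treated yeast is reported. Cells: strain with genetic alteration in cell-cycle control, grown with compound.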

[8] = NCI Yeast Anticancer Drug Screen. Data for the cln2 rad14 strain (AID 165);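 also: 0% = growth equal to vehicle treated cultures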; conditions: S. cerevisiae cln2 rad14 strain, stronger effect = higher value
Summary of the method: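 Each compound was tested on cln2 rad14 yeast. Inhibition of growth was calculated against vehicle-exposed controls.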

[9] = NCI Yeast Anticancer Drug Screen. Data for the bub3 strain (AID 167); conditions: S. cerevisiae bub3 mutant strain, stronger effect = higher value
Summary of the method: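 Growth of a checkpoint-deficient yeast mutant is measured after compound exposure. Values represent inhibition relative to vehicle.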

[10] = NCI Yeast Anticancer Drug Screen. Data for the wt2 strain (AID 169);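 also: 0% = growth of vehicle-treated yeast cultures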; conditions: S. cerevisiae wt2 strain growth inhibition, stronger effect = higher value
Summary of the method: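 Inhibition of yeast growth was determined after compound treatment, normalised to controls receiving only vehicle.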

[11] = NCI Yeast Anticancer Drug Screen. Data for the mlh1 strain (AID 171);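 also: 0% = growth of vehicle-treated control cultures of the same strain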; conditions: S. cerevisiae mlh1 strain growth inhibition, stronger effect = higher value
Summary of the method: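 Vehicle-normalised growth inhibition of a repair- or checkpoint-altered yeast strain following compound treatment.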

[12] = NCI Yeast Anticancer Drug Screen. Data for the sgs1 strain (AID 173);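 also: 0% = growth of vehicle-only control cultures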; conditions: S. cerevisiae sgs1 mutant, stronger effect = higher value
Summary of the method: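 Screen format: yeast with repair or checkpoint alterations, compound exposure, growth read relative to vehicle.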

[13] = NCI Yeast Anticancer Drug Screen. Data for the mlh1 rad18 strain (AID 175); conditions: S. cerevisiae mlh1 rad18 strain growth inhibition, stronger effect = higher value
Summary of the method: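 Vehicle-treated cultures served as the reference for growth inhibition in a yeast strain carrying DNA damage repair alterations exposed to each compound.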

[14] = NCI Yeast Anticancer Drug Screen. Data for the sgs1 mgt1 strain (AID 161);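 also: 0% = growth of cultures given vehicle only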; conditions: S. cerevisiae sgs1 mgt1 strain, stronger effect = higher value
Summary of the method: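 Mutant yeast exposed to compound; growth scored against vehicle-only wells.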

[15] = NCI Yeast Anticancer Drug Screen. Data for the rad18 strain (AID 177); conditions: S. cerevisiae rad18 mutant growth inhibition, stronger effect = higher value
Summary of the method: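 Test articles were incubated with altered yeast defective in DNA damage repair. Results are given as inhibition of growth versus vehicle.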

[16] = at 5.0 µM (retest, dose inferred, filed as 0.5)
[17] = at 50.0 µM (retest, dose inferred, filed as 5.0)

CCOC(=O)c1csc(Br)n1
growth inhibition ([1]; at 1.2 µM): -2%
growth inhibition ([1]; at 3.7 µM): -3%
growth inhibition ([1]; at 11.0 µM): -7%
growth inhibition ([1]; at 33.0 µM): -5%
growth inhibition ([1]; at 100.0 µM): -9%
growth inhibition ([2]; at 1.2 µM): 3%
growth inhibition ([2]; at 3.7 µM): -3%
growth inhibition ([2]; at 11.0 µM): -3%
growth inhibition ([2]; at 33.0 µM): -3%
growth inhibition ([2]; at 100.0 µM): -5%
growth inhibition ([3]; at 1.2 µM): -2%
growth inhibition ([3]; at 3.7 µM): 4%
growth inhibition ([3]; at 11.0 µM): -2%
growth inhibition ([3]; at 33.0 µM): 0%
growth inhibition ([3]; at 100.0 µM): -4%
growth inhibition ([4]; at 1.2 µM): -5%
growth inhibition ([4]; at 3.7 µM): 1%
growth inhibition [4, 16]: -4%
growth inhibition ([4]; at 11.0 µM): 0%
growth inhibition ([4]; at 33.0 µM): -1%
growth inhibition [4, 17]: -3%
growth inhibition ([4]; at 50.0 µM): 98.6% (active)
growth inhibition ([4]; at 100.0 µM): -12%
growth inhibition ([5]; at 1.2 µM): -7%
growth inhibition ([5]; at 3.7 µM): -2%
growth inhibition [5, 16]: -16%
growth inhibition ([5]; at 11.0 µM): -3%
growth inhibition ([5]; at 33.0 µM): -5%
growth inhibition [5, 17]: -7%
growth inhibition ([5]; at 50.0 µM): 99.5% (active)
growth inhibition ([5]; at 100.0 µM): -3%
growth inhibition ([6]; at 1.2 µM): 0%
growth inhibition ([6]; at 3.7 µM): 2%
growth inhibition ([6]; at 11.0 µM): -2%
growth inhibition ([6]; at 33.0 µM): -4%
growth inhibition ([6]; at 100.0 µM): -8%
growth inhibition ([7]; at 1.2 µM): -2%
growth inhibition ([7]; at 3.7 µM): -5%
growth inhibition ([7]; at 11.0 µM): 0%
growth inhibition ([7]; at 33.0 µM): 0%
growth inhibition ([7]; at 100.0 µM): -4%
growth inhibition [8, 16]: -8%
growth inhibition [8, 17]: 39%
growth inhibition ([8]; at 50.0 µM): 83.5% (active)
growth inhibition ([9]; at 1.2 µM): -5%
growth inhibition ([9]; at 3.7 µM): -4%
growth inhibition [9, 16]: -11%
growth inhibition ([9]; at 11.0 µM): -6%
growth inhibition ([9]; at 33.0 µM): -6%
growth inhibition [9, 17]: -7%
growth inhibition ([9]; at 50.0 µM): 99% (active)
growth inhibition ([9]; at 100.0 µM): -14%
growth inhibition ([10]; at 1.2 µM): -2%
growth inhibition ([10]; at 3.7 µM): -2%
growth inhibition ([10]; at 11.0 µM): -2%
growth inhibition ([10]; at 33.0 µM): -4%
growth inhibition ([10]; at 100.0 µM): -4%
growth inhibition ([11]; at 1.2 µM): 3%
growth inhibition ([11]; at 3.7 µM): -7%
growth inhibition ([11]; at 11.0 µM): 0%
growth inhibition ([11]; at 33.0 µM): 3%
growth inhibition ([11]; at 100.0 µM): 0%
growth inhibition ([12]; at 1.2 µM): -2%
growth inhibition ([12]; at 3.7 µM): -2%
growth inhibition ([12]; at 11.0 µM): -1%
growth inhibition ([12]; at 33.0 µM): -3%
growth inhibition ([12]; at 100.0 µM): -6%
growth inhibition [13, 16]: -16%
growth inhibition [13, 17]: -18%
growth inhibition ([13]; at 50.0 µM): 78.3% (active)

CCOC(=O)C(NC(=O)CC)(N1CCN(c2cc3c(cc2F)c(=O)c(C(=O)O)cn3C2CC2)CC1)C(F)(F)F (stereo not given)
growth inhibition ([1]; at 1.2 µM): 0%
growth inhibition ([1]; at 3.7 µM): 3%
growth inhibition ([1]; at 11.0 µM): 44%
growth inhibition ([1]; at 33.0 µM): 91% (active)
growth inhibition ([1]; at 100.0 µM): 97% (active)
growth inhibition ([2]; at 1.2 µM): -2%
growth inhibition ([2]; at 3.7 µM): 1%
growth inhibition ([2]; at 11.0 µM): 0%
growth inhibition ([2]; at 33.0 µM): 14%
growth inhibition ([2]; at 100.0 µM): 66%
growth inhibition ([3]; at 1.2 µM): -1%
growth inhibition ([3]; at 3.7 µM): 1%
growth inhibition ([3]; at 11.0 µM): 3%
growth inhibition ([3]; at 33.0 µM): 3%
growth inhibition ([3]; at 100.0 µM): 11%
growth inhibition ([5]; at 1.2 µM): -1%
growth inhibition ([5]; at 3.7 µM): -5%
growth inhibition [5, 16]: 0%
growth inhibition ([5]; at 11.0 µM): 1%
growth inhibition ([5]; at 33.0 µM): 47%
growth inhibition [5, 17]: 6%
growth inhibition ([5]; at 50.0 µM): 84.1% (active)
growth inhibition ([5]; at 100.0 µM): 96% (active)
growth inhibition ([6]; at 1.2 µM): 0%
growth inhibition ([6]; at 3.7 µM): 2%
growth inhibition ([6]; at 11.0 µM): 6%
growth inhibition ([6]; at 33.0 µM): 29%
growth inhibition ([6]; at 100.0 µM): 91% (active)
growth inhibition [14, 16]: -2%
growth inhibition [14, 17]: 15%
growth inhibition ([14]; at 50.0 µM): 28.6%
growth inhibition ([7]; at 1.2 µM): 1%
growth inhibition ([7]; at 3.7 µM): 3%
growth inhibition ([7]; at 11.0 µM): -3%
growth inhibition ([7]; at 33.0 µM): 21%
growth inhibition ([7]; at 100.0 µM): 86% (active)
growth inhibition [8, 16]: 1%
growth inhibition [8, 17]: -1%
growth inhibition ([8]; at 50.0 µM): 45.6%
growth inhibition ([9]; at 1.2 µM): -40%
growth inhibition ([9]; at 3.7 µM): 0%
growth inhibition [9, 16]: -14%
growth inhibition ([9]; at 11.0 µM): 0%
growth inhibition ([9]; at 33.0 µM): 18%
growth inhibition [9, 17]: 2%
growth inhibition ([9]; at 50.0 µM): 79.1% (active)
growth inhibition ([9]; at 100.0 µM): 91% (active)
growth inhibition ([10]; at 1.2 µM): -1%
growth inhibition ([10]; at 3.7 µM): -4%
growth inhibition ([10]; at 11.0 µM): -2%
growth inhibition ([10]; at 33.0 µM): 10%
growth inhibition ([10]; at 100.0 µM): 84% (active)
growth inhibition ([11]; at 1.2 µM): -1%
growth inhibition ([11]; at 3.7 µM): 0%
growth inhibition ([11]; at 11.0 µM): 0%
growth inhibition ([11]; at 33.0 µM): 16%
growth inhibition ([11]; at 100.0 µM): 85% (active)
growth inhibition ([12]; at 1.2 µM): 0%
growth inhibition ([12]; at 3.7 µM): 1%
growth inhibition ([12]; at 11.0 µM): 4%
growth inhibition ([12]; at 33.0 µM): 28%
growth inhibition ([12]; at 100.0 µM): 88% (active)
growth inhibition [13, 16]: -3%
growth inhibition [13, 17]: 21%
growth inhibition ([13]; at 50.0 µM): 74.5% (active)
growth inhibition ([15]; at 1.2 µM): -2%
growth inhibition ([15]; at 3.7 µM): -2%
growth inhibition ([15]; at 11.0 µM): 0%
growth inhibition ([15]; at 33.0 µM): 23%
growth inhibition ([15]; at 100.0 µM): 91% (active)

CC(=O)OCC1OC(O[C@H]2C=C[C@@H](C(=O)OCc3ccccc3)n3c(=O)n(-c4ccccc4)c(=O)n32)C(OC(C)=O)C(OC(C)=O)C1OC(C)=O (stereo not given in full)
growth inhibition ([1]; at 1.2 µM): 22%
growth inhibition ([1]; at 3.7 µM): 24%
growth inhibition ([1]; at 11.0 µM): 14%
growth inhibition ([1]; at 33.0 µM): 63%
growth inhibition ([1]; at 100.0 µM): 77% (active)
growth inhibition ([2]; at 1.2 µM): -11%
growth inhibition ([2]; at 3.7 µM): 2%
growth inhibition ([2]; at 11.0 µM): -3%
growth inhibition ([2]; at 33.0 µM): 21%
growth inhibition ([2]; at 100.0 µM): 29%
growth inhibition ([3]; at 1.2 µM): -9%
growth inhibition ([3]; at 3.7 µM): 3%
growth inhibition ([3]; at 11.0 µM): 2%
growth inhibition ([3]; at 33.0 µM): 16%
growth inhibition ([3]; at 100.0 µM): 18%
growth inhibition ([4]; at 1.2 µM): -14%
growth inhibition ([4]; at 3.7 µM): 10%
growth inhibition [4, 16]: 39%
growth inhibition ([4]; at 11.0 µM): 0%
growth inhibition ([4]; at 33.0 µM): 50%
growth inhibition [4, 17]: 72% (active)
growth inhibition ([4]; at 50.0 µM): 59%
growth inhibition ([4]; at 100.0 µM): 67%
growth inhibition ([5]; at 1.2 µM): 2%
growth inhibition ([5]; at 3.7 µM): 9%
growth inhibition [5, 16]: 23%
growth inhibition ([5]; at 11.0 µM): -8%
growth inhibition ([5]; at 33.0 µM): 36%
growth inhibition [5, 17]: 71% (active)
growth inhibition ([5]; at 50.0 µM): 57%
